# About 79,000 compounds went through this panel and 15% of them were active in at least one assay; those are over-represented in the sample as a whole. Unmarked numbers belong to inactive results. Calls of active or inactive are those of the source. Cut-off read from the data, not from the text of the source: active = growth inhibition above about 70%; inactive = the rest.
# How the values were obtained:
# [1] = NCI Yeast Anticancer Drug Screen. Data for the rad14 strain (AID 159);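 note: 0% = growth of vehicle-treated control cultures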; settings: S. cerevisiae rad14 strain growth inhibition, active compounds read high
# Summary of the method: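 Readout: yeast growth inhibition, referenced to vehicle-only cultures. Strain bears a defined alteration in DNA damage repair.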
# [2] = NCI Yeast Anticancer Drug Screen. Data for the sgs1 mgt1 strain (AID 161);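 note: 0% = growth of cultures given vehicle only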; settings: S. cerevisiae sgs1 mgt1 strain, active compounds read high
# Summary of the method: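 Genetically altered yeast, compound exposure, growth inhibition relative to vehicle.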
# [3] = NCI Yeast Anticancer Drug Screen. Data for the CLN2oe strain (AID 163);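 note: 0% = growth of vehicle-only control cultures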; settings: S. cerevisiae CLN2oe strain, active compounds read high
# Summary of the method: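 First, the altered yeast strain was treated with each compound; second, its growth was measured; finally, inhibition was derived by comparison with vehicle controls.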
# [4] = NCI Yeast Anticancer Drug Screen. Data for the cln2 rad14 strain (AID 165);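 note: 0% = growth equal to vehicle treated cultures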; settings: S. cerevisiae cln2 rad14 strain, active compounds read high
# Summary of the method: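 Test compounds were added to cln2 rad14 yeast cultures; inhibition of growth was then determined by comparison with vehicle treatment.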
# [5] = NCI Yeast Anticancer Drug Screen. Data for the bub3 strain (AID 167); settings: S. cerevisiae bub3 mutant strain, active compounds read high
# Summary of the method: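 Part of a panel of yeast mutants defective in DNA damage repair or cell cycle regulation. Each strain is grown with compound, and inhibition is calculated relative to solvent-treated cultures.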
# [6] = NCI Yeast Anticancer Drug Screen. Data for the wt2 strain (AID 169);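 note: 0% = growth of vehicle-treated yeast cultures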; settings: S. cerevisiae wt2 strain growth inhibition, active compounds read high
# Summary of the method: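 The panel's yeast strains carry defined changes in DNA repair or cell cycle genes. Each strain is grown with compound, and growth loss is scored relative to vehicle.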
# [7] = NCI Yeast Anticancer Drug Screen. Data for the mlh1 strain (AID 171);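 note: 0% = growth of vehicle-treated control cultures of the same strain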; settings: S. cerevisiae mlh1 strain growth inhibition, active compounds read high
# Summary of the method: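 Inhibition values reflect reduced yeast growth in the presence of compound, referenced to vehicle controls, using a strain chosen for its alteration in DNA repair or cell cycle control.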
# [8] = NCI Yeast Anticancer Drug Screen. Data for the mlh1 rad18 strain (AID 175); settings: S. cerevisiae mlh1 rad18 strain growth inhibition, active compounds read high
# Summary of the method: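 Inhibition values reflect reduced growth of mutant yeast versus vehicle-treated controls following compound exposure; the mutations affect DNA damage repair.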
# [9] = NCI Yeast Anticancer Drug Screen. Data for the rad18 strain (AID 177); settings: S. cerevisiae rad18 mutant growth inhibition, active compounds read high
# Summary of the method: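 Steps: expose repair-mutant yeast to compound; measure growth; express as inhibition relative to vehicle control.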
# [10] = at 5.0 µM (retest, dose inferred, filed as 0.5)
# [11] = at 50.0 µM (retest, dose inferred, filed as 5.0)
smiles,measurement,setting,value
OC1(c2ccccc2)CSC2=Nc3ccccc3C3CCN1N23 (centres undefined),growth inhibition,[1]; at 33.0 µM,13%
same,growth inhibition,[1]; at 100.0 µM,94% (active)
same,growth inhibition,[2]; [10],27%
same,growth inhibition,[2]; [11],51%
same,growth inhibition,[2]; at 50.0 µM,80.2% (active)
same,growth inhibition,[3]; at 1.2 µM,-23%
same,growth inhibition,[3]; at 3.7 µM,-16%
same,growth inhibition,[3]; at 11.0 µM,-46%
same,growth inhibition,[3]; at 33.0 µM,2%
same,growth inhibition,[3]; at 100.0 µM,93% (active)
same,growth inhibition,[4]; [10],25%
same,growth inhibition,[4]; [11],40%
same,growth inhibition,[4]; at 50.0 µM,16.4%
same,growth inhibition,[5]; at 1.2 µM,-56%
same,growth inhibition,[5]; at 3.7 µM,-54%
same,growth inhibition,[5]; [10],19%
same,growth inhibition,[5]; at 11.0 µM,-43%
same,growth inhibition,[5]; at 33.0 µM,58%
same,growth inhibition,[5]; [11],11%
same,growth inhibition,[5]; at 50.0 µM,73.7% (active)
same,growth inhibition,[5]; at 100.0 µM,91% (active)
same,growth inhibition,[6]; at 1.2 µM,-47%
same,growth inhibition,[6]; at 3.7 µM,-39%
same,growth inhibition,[6]; at 11.0 µM,-34%
same,growth inhibition,[6]; at 33.0 µM,-1%
same,growth inhibition,[6]; at 100.0 µM,94% (active)
same,growth inhibition,[7]; at 1.2 µM,-81%
same,growth inhibition,[7]; at 3.7 µM,-100%
same,growth inhibition,[7]; at 11.0 µM,-63%
same,growth inhibition,[7]; at 33.0 µM,58%
same,growth inhibition,[7]; at 100.0 µM,93% (active)
same,growth inhibition,[8]; [10],23%
same,growth inhibition,[8]; [11],78% (active)
same,growth inhibition,[8]; at 50.0 µM,80.7% (active)
same,growth inhibition,[9]; at 1.2 µM,-65%
same,growth inhibition,[9]; at 3.7 µM,-55%
same,growth inhibition,[9]; at 11.0 µM,-70%
same,growth inhibition,[9]; at 33.0 µM,-21%
same,growth inhibition,[9]; at 100.0 µM,92% (active)

# Reference: PubChem BioAssay (NCI)
